The molecules below were run on DRIVER-selected RNA biosensor (aptazyme) pool (assay: maximum fold change of ribozyme cleavage across biosensor pool versus no-compound control; higher = stronger biosensor response (ligand inhibits cleavage)). Settings: 10 µM.
In short: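 Fold change of cleavage, the ratio of cleaved:uncleaved read fractions versus a no-compound condition corrected with reference sequences, is given as the maximum over all biosensors. It was measured by CleaveSeq on a pool of 1,730 array-resynthesized ribozyme biosensors transcribed by T7 with 9 mM rNTPs for 15–30 min at 37°C in the presence of one compound at 10 µM final, added from a 10x DMSO stock. After reverse transcription at 50°C, cleaved and uncleaved products were PCR-barcoded and counted by Illumina sequencing.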

| SMILES | maximum fold change |
| --- | --- |
| CS(=O)(=O)c1ccc2nc(NC(=O)c3cc4ccccc4o3)sc2c1 | 7.28 |
| COCCNC(=O)c1ccc(CS(=O)Cc2ccc(Cl)cc2)o1 (stereo unspecified) | 3.58 |
| CCC(C)NC(=O)Cn1cc(C=O)c2ccccc21 (stereo unspecified) | 4.38 |
| CC(=O)N1N=C(c2c(-c3ccccc3)c3cc(Cl)ccc3[nH]c2=O)CC1c1ccco1 (stereo unspecified) | 6.87 |
| CC(=Cc1ccccc1)/C=C1N=C(/C=C/c2ccccc2)OC/1=O | 2.27 |
| Brc1ccc(/C=N/c2nc3ccccc3n2CCN2CCCCC2)cc1 | 2.07 |
| CCOC(=O)c1cnc2c(OC)cccc2c1NCC1COc2ccccc2O1 (stereo unspecified) | 7.13 |
| C=CCNC(=O)c1c(C)c(C(=O)OCC)n(C)c1C | 2.81 |
| Cc1ccc(-c2noc(CCC(=O)Nc3cc(C)ccn3)n2)cc1 | 2.17 |
| c1sc2c(c1CN1CCC3(CC1)OCCO3)CCCC2 | 2.61 |
| O=C(NC1(C(F)(F)F)N=C(c2ccccc2)N(C2CCCCC2)C1=O)c1ccco1 (stereo unspecified) | 2.01 |
| Cc1cccc(CNCc2c(C(=O)O)c(C)n(Cc3c(F)cccc3Cl)c2C)c1 | 1.89 |
| COc1ccc(-c2nc(CS(=O)(=O)CC(=O)NC3CCC(C)CC3)c(C)o2)cc1 (stereo unspecified) | 2.18 |
| COc1ccc2c(c1)c(C(=O)O)c(C)n2CCc1ccc(OC)c(OC)c1 | 2.38 |
| Cc1ccc(C(=O)/C=C2\Nc3ccccc3NC2=O)cc1C | 7.35 |
| COc1cccc(-c2nc3sc4c(c3c(=O)n2CC(=O)NC2CCCCC2)CCCC4)c1 | 1.74 |

| SMILES | maximum fold change |
| --- | --- |
| COc1ccccc1OCC(O)Cn1c[n+](C)c2cc(C)c(C)cc21 (stereo unspecified) | 3.47 |
| Cc1cc(C)c(Cn2c(C)c(CNCc3cccc(Cl)c3)c(C(=O)O)c2C)c(C)c1 | 1.74 |
| CCOC(=O)c1cnc2c(C)cc(Cl)cc2c1NCCCO | 9.37 |
| COc1ccc(S(=O)Cc2ccc(C(=O)NC3CC3)o2)cc1 (stereo unspecified) | 2.4 |
| C=Cc1ccc(Cn2c(C(=O)O)c(CNCC3CCCO3)c3ccc(C)cc32)cc1 (stereo unspecified) | 2.75 |
| Cn1c(=O)[nH]c(=O)c2c1nc(NCCCn1ccnc1)n2CCCc1ccccc1 | 1.96 |
| Cc1oc(-c2ccccc2F)nc1CS(=O)(=O)CC(=O)NC1CCCC(C)C1C (stereo unspecified) | 4.66 |
| COc1ccc(OC)c(C2C3=C(CC(C)(C)CC3=O)OC3=C2C(=O)CC(C)(C)C3)c1 | 2.36 |
| Cn1c(=O)c2c(-c3ccc(Cl)cc3)n(C3CCCCC3)cc2n(C)c1=O | 2.62 |
| CCOc1ccccc1CNC(=O)c1ccc(CS(=O)Cc2ccc(Cl)cc2)o1 (stereo unspecified) | 4.15 |
| C=Cc1ccc(Cn2c(C(=O)O)c(CNCc3ccco3)c3ccc(C)cc32)cc1 | 2.45 |
| CCOC(=O)c1cnc(SC)nc1NC(=O)CSCc1csc2c1CCCC2 | 3.61 |
| Cc1ccc(NC(=O)c2cc3c(=O)oc4ccccc4c3s2)nc1 | 6.76 |
| Cc1ccc(-c2noc(CCC(=O)NCCN3CCOCC3)n2)cc1 | 3.61 |
| COc1ccc(C(=O)Cc2cc3cccc(OC)c3oc2=O)cc1 | 1.82 |

From the supplement of paper PMC9477273
